Measured values: PubChem BioAssay (Tox21)
Values joined by “and” are separate entries in the source; they are usually repeats but may differ in a detail not shown here. Equal entries are not always repeated. Records with an inconclusive call do not appear. More than one record can exist for a structure, and the calls need not agree. Active and inactive are the calls of the source. Unless noted, calls follow the shape of the dose curve; as a rule, active = well fitted curve in the direction sought with a large enough effect in the repeat runs; inconclusive = weak or mixed curves; inactive = no such curve, though single readings can be large; an effect the other way counts as inactive or inconclusive.

Legend:
[1] = qHTS assay to identify small molecule agonists of the hypoxia (HIF-1) signaling pathway - cell viability counter screen (AID 1224844; calls by dose curve; also: nearly all actives have a fitted effect of over 50% in size)
Method in brief: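 HRE-bla ME-180; 0.5% dFBS; cpd 17 h, 37C, 5% CO2; CellTiter-Glo lum., 30 min RT, post-FRET read, same wells.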

[2] = qHTS assay to identify small molecule agonists of H2AX (AID 1224845; active = well fitted activation curve with a large enough effect in the signal ratio in the repeat runs, not every such curve was filed as active; the % refers to the signal ratio)
Method in brief: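 Wild-type CHO-K1 cells, plated overnight, exposed 3hr at 37C to 15 concentrations (0.76% DMSO final). Lysed, then HTRF anti-pH2AX (S139) cryptate and anti-H2AX-d2 antibodies, 24 hr room temperature; 665/620 nm emission read.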

[3] = qHTS assay to identify small molecule agonists of the hypoxia (HIF-1) signaling pathway (AID 1224846; active = well fitted activation curve with a large enough effect in the signal ratio in the repeat runs, not every such curve was filed as active; the % refers to the signal ratio)
Method in brief: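 Reporter induction in HRE-bla ME-180 cells is taken as agonism: cells sit 5 hrs after plating, receive compounds or DMSO only, incubate 17 hrs at 37C under 5% CO2, and are loaded with CCF4-AM for beta-lactamase FRET measurement.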

[4] = qHTS assay to identify small molecule agonists of H2AX - cell viability counter screen (AID 1224847; calls by dose curve; also: nearly all actives have a fitted effect of over 30% in size; also: potency is read from the fitted curve at half-maximal effect)
Method in brief: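 Cells plated first: CHO-K1, 1000 per well in 10% FBS medium, incubated overnight at 37C. Then 15-point compound titration added (final DMSO 0.76%) for 3 hr. Finally CellTiter-Glo added and luminescence read.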

[5] = qHTS assay to identify small molecule antagonists of the estrogen related receptor (ERR) signaling pathway from Tox21 library (AID 1224848); also: nearly all actives have a fitted effect of over 50% in size; also: potency is read from the fitted curve at half-maximal effect
Method in brief: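 Compounds dissolved in DMSO are pin-transferred onto ERR reporter cells (2,000 per well) that have settled for 6 h at 37 C. Plates then incubate 18 h at 37 C before ONE-Glo luciferase reagent and a luminescence read 30 min later.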

[6] = qHTS assay to identify small molecule agonists of the estrogen related receptor (ERR) signaling pathway from Tox21 library (AID 1224849; calls by dose curve; also: nearly all actives have a fitted effect of over 15% in size); conditions: ERR reporter cell line, ONE-Glo luciferase, 18 h
Method in brief: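 Tox21 compounds tested for ERR agonism in an NTP reporter cell line: 18 h treatment at 37 C, then ONE-Glo luminescence.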

[7] = qHTS RealTime-Glo MT Cell Viability Assay in HepG2 cells - 24 hour (AID 1224867); also: nearly all actives have a fitted effect of over 50% in size; also: potency is read from the fitted curve at half-maximal effect
Method in brief: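 HepG2 suspension premixed with RealTime-Glo reagents is plated at 600 cells per well and left 5 h at 37 C/5% CO2. Compounds in DMSO then go in, and bioluminescence reflecting viable cell number is recorded over 40 h.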

[8] = A CellTox Green Cytotoxicity Assay to monitor cytotoxicity in HEK293 cells - 0 hour (AID 1224869); also: nearly all actives have a fitted effect of over 50% in size
Method in brief: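 Tox21 screen in HEK293: membrane-impermeant cyanine dye fluoresces on binding dead-cell DNA; compound pinned 5 h post-seeding, plates held at 37 C, signal read repeatedly through 40 h.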

[9] = qHTS RealTime-Glo MT Cell Viability Assay in HepG2 cells - 40 hour (AID 1224870); also: nearly all actives have a fitted effect of over 50% in size; also: potency is read from the fitted curve at half-maximal effect
Method in brief: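 HepG2 cells (600/well) mixed with RealTime-Glo MT reagent, settled 5 h at 37 C/5% CO2 before compound addition. Nonlytic NanoLuc luminescence from viable-cell prosubstrate reduction read repeatedly during 40 h treatment at 37 C.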

[10] = qHTS RealTime-Glo MT Cell Viability Assay in HEK293 cells - 32 hour (AID 1224868); also: nearly all actives have a fitted effect of over 50% in size; also: potency is read from the fitted curve at half-maximal effect
Method in brief: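 Reads taken at 0, 8, 16, 24, 32 and 40 h from the same wells. HEK293 cells (600/well) carried RealTime-Glo reagents from seeding, with compound added after a 5 h settle at 37 C.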
% is scaled to controls: 0 for no effect and ±100 for the full control effect.

C=C1C[C@H]2[C@@H]3C=C(C)C4=CC(=O)CC[C@]4(C)[C@H]3CC[C@]2(C)[C@@]1(OC(C)=O)C(C)=O
inactive: Potency [1] | Potency [2] | outcome [3] | Potency [4] | activity change, positive = activation ([6]; at 42.5 µM (top of the series)) -56.4% and -29.1% | Potency [7] | Potency [8] | Potency [9]
active: Potency [5] 24.8 µM and 21.1 µM

O=C(O)c1ccc(O)cc1
inactive: Potency [1] | Potency [2] | outcome [3] | Potency [4] | Potency [5] | activity change, positive = activation ([6]; at 92.4 µM (top of the series)) 9.49% | Potency [7] | Potency [10] | Potency [8] | Potency [9]

NCCOCCO
inactive: Potency [1] | Potency [2] | outcome [3] | Potency [4] | Potency [5] | activity change, positive = activation ([6]; at 92.4 µM (top of the series)) -2.16% and 1.44% | Potency [7] | Potency [10] | Potency [8] | Potency [9]

CC(=O)[C@@]1(O)CC[C@H]2[C@@H]3C[C@H](C)C4=CC(=O)C=C[C@]4(C)[C@@]3(F)[C@@H](O)C[C@@]21C
inactive: Potency [1] | Potency [2] | outcome [3] | Potency [4] | activity change, positive = activation ([6]; at 42.5 µM (top of the series)) -14.9% | activity change, positive = activation ([6]; at 92.4 µM (top of the series)) -31% | Potency [7] | Potency [8] | Potency [9]
19.5 µM (active) and inactive: Potency [10]

CCCCCCCCCCCCCO
inactive: Potency [1] | Potency [2] | outcome [3] | Potency [4] | Potency [5] | activity change, positive = activation ([6]; at 92.4 µM (top of the series)) 0.0318% and 3.04% | Potency [7] | Potency [10] | Potency [8] | Potency [9]

CCCCCC=O
inactive: Potency [1] | Potency [2] | outcome [3] | Potency [4] | Potency [5] | activity change, positive = activation ([6]; at 92.4 µM (top of the series)) 8.48% and 5.45% | Potency [7] | Potency [10] | Potency [8] | Potency [9]

CCCCCCC(C)O (stereo not drawn)
inactive: Potency [1] | Potency [2] | outcome [3] | Potency [4] | Potency [7] | Potency [10] | Potency [8]

Cc1ccc(S(=O)(=O)NCl)cc1
inactive: Potency [1] | Potency [2] | outcome [3] | Potency [4] | Potency [5] | activity change, positive = activation ([6]; at 92.4 µM (top of the series)) 5.11% and 6.95% | Potency [7] | Potency [10] | Potency [8] | Potency [9]

CCCCCC1C(=O)CCC1CC(=O)OC (stereo not drawn)
inactive: Potency [1] | Potency [2] | outcome [3] | Potency [4] | Potency [5] | activity change, positive = activation ([6]; at 92.4 µM (top of the series)) 0.33% and 0.3% | Potency [7] | Potency [10] | Potency [8]

Cc1ccc(C(C)(C)C)cc1
inactive: Potency [1] | Potency [2] | outcome [3] | Potency [4] | Potency [7] | Potency [10] | Potency [8]

C[C@]12C=CC(=O)C=C1CC[C@H]1[C@@H]3C[C@@H](O)[C@](O)(C(=O)CO)[C@@]3(C)C[C@H](O)[C@@]12F
inactive: Potency [1] | Potency [2] | outcome [3] | Potency [4] | Potency [5] | activity change, positive = activation ([6]; at 42.5 µM (top of the series)) 2.12% | activity change, positive = activation ([6]; at 92.4 µM (top of the series)) -0.443% | Potency [7] | Potency [10] | Potency [8] | Potency [9]

COC(=O)c1ccc(C)cc1
inactive: Potency [1] | Potency [2] | outcome [3] | Potency [4] | Potency [7] | Potency [10] | Potency [8] | Potency [9]

CC1=CC(C)(C)Nc2ccccc21
inactive: Potency [1] | Potency [2] | outcome [3] | Potency [4] | Potency [5] | activity change, positive = activation ([6]; at 92.4 µM (top of the series)) 1.56% and -18.3% | Potency [7] | Potency [10] | Potency [8] | Potency [9]

[Na+]
inactive: Potency [1] | Potency [2] | outcome [3] | Potency [4] | Potency [7] | Potency [10] | Potency [8]
inactive and 38.9 µM (active): Potency [9]

Cc1ccc(C(C)(C)C)c(O)c1
active: Potency [4] 97.5 µM and 89.8 µM
inactive: Potency [1] | Potency [2] | outcome [3] | activity change, positive = activation ([6]; at 92.4 µM (top of the series)) -17.4% and -15.2% | Potency [7] | Potency [10] | Potency [8] | Potency [9]

c1ccc2c(c1)[nH]c1ccccc12
inactive: Potency [1] | Potency [2] | outcome [3] | Potency [4] | Potency [7] | Potency [10] | Potency [8]

IC(I)I
inactive: Potency [1] | Potency [2] | outcome [3] | Potency [4] | Potency [5] | activity change, positive = activation ([6]; at 92.4 µM (top of the series)) 0.549% and 0.511% | Potency [10] | Potency [8]
active: Potency [7] 38.8 µM and 38.9 µM | Potency [9] 21.8 µM and 4.9 µM

CCc1cccc2c3c([nH]c12)C(CC)(CC(=O)O)OCC3 (stereo not drawn)
inactive: Potency [1] | Potency [2] | Potency [4] | Potency [7] | Potency [10] | Potency [8] | Potency [9]

COC(=O)CC(=O)OC
inactive: Potency [1] | Potency [2] | outcome [3] | Potency [4] | Potency [7] | Potency [10] | Potency [8] | Potency [9]

O=Cc1ccccc1C=O
inactive: Potency [1] | Potency [2] | outcome [3] | Potency [4] | Potency [7] | Potency [10] | Potency [8]
38.9 µM (active) and inactive: Potency [9]

CC(=O)O[C@]1(C(C)=O)CC[C@H]2[C@@H]3C=C(C)C4=CC(=O)CC[C@]4(C)[C@H]3CC[C@@]21C
inactive: Potency [1] | Potency [2] | Potency [4] | activity change, positive = activation ([6]; at 42.5 µM (top of the series)) -37.5% | activity change, positive = activation ([6]; at 92.4 µM (top of the series)) -63.2% | Potency [7] | Potency [8] | Potency [9]
active: Potency [5] 21.7 µM and 26.6 µM | Potency [10] 17.4 µM
